Source: PubChem BioAssay
This is one part of a sample in which hits are shown more often than they occur.
Pf Dd2 growth: inhibitors of Plasmodium falciparum Dd2 growth. P. falciparum Dd2 growth, SYBR Green, 72 h. Potency, µM (titrated, usually from 28.9 µM), most hits filed as inhibitors. 120,000 compounds, 4.3% hits; active = well fitted inhibition curve with a large enough effect; note: nearly all actives have a fitted effect of over 65% in size
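Readout: SYBR Green fluorescence, 485 nm excitation, 535 nm emission, after ~16 h lysis at 37C. Before that, Dd2-infected red cells (2.5% hematocrit) grew 72 h with compound, 29 uM top final concentration.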
Each line names hits and unclear results; the compound was inactive in the other large screens.

COc1ccc(-c2ccc3c(n2)CN(C)C(=O)CO3)cc1	none
COc1ccc(-c2ccc3c(N)c(C(=O)Nc4cccc(C)c4)sc3n2)cc1	none
COc1ccc2nc(C[C@@H]3C[C@@H](C(C)C)[C@H](CNC(=O)CCC(=O)O)C=C3C)[nH]c2c1	none
COc1cccc(-c2ccc3c(N)c(C(=O)Nc4ccc(Cl)cc4F)sc3n2)c1	none
CN1CCC(Oc2ncccc2C(=O)NCCc2ccccn2)CC1	none
COc1ccc(-c2noc(-c3nnn(-c4ccc(C)cc4C)c3C)n2)cc1	none
C[C@@H](NS(=O)(=O)c1ccccc1)c1onc(-c2ccc(Cl)cc2)c1C(=O)O	none
Cc1ccc(C)c2sc(N3CCN(C(=O)c4ccco4)CC3)nc12	none
COc1ccc(-c2nc3n(n2)C(c2ccc(O)cc2)C(C(=O)Nc2cccnc2)=C(C)N3)cc1OC (stereo not given)	none
COc1ccc(S(=O)(=O)NC[C@H]2O[C@@H](CO)[C@@H](O)[C@H]2N2CCCC2)cc1	none
O=C(NCc1ccc(F)cc1)N1CCC(OC2CCN(Cc3ccccc3)CC2)CC1	none
CC(=O)Nc1ccc(CN2CCC3(CC2)CC(NC(C)=O)c2ccccc2O3)cc1 (stereo not given)	none
CCOC(=O)CSc1nc2ccc(NC(=O)c3ccc(C)cc3)cc2s1	none
O=C1NC(=NC2CCCC2)C2(CCCN(Cc3cccnc3)C2)N1c1cccnc1 (stereo not given)	none
COCc1ccc(CN[C@H]2C[C@@H](Cc3cc(CN4CCCCC4)on3)C2(C)C)o1	Pf Dd2 growth 11µM
CCc1ccccc1S(=O)(=O)N1CCC(n2cnnc2C)CC1	none
COc1ccccc1NC(=O)N1CCCC1c1nncn1C1CCCC1 (stereo not given)	none
c1cc(Cn2cccn2)cc(-c2cn(CC3CNCCO3)nn2)c1 (stereo not given)	none
Cn1cc(-c2ccc(F)c(Cl)c2)c2nc(CO)cn2c1=O	none
C[C@@H](NC(=O)Nc1ccccc1)c1onc(-c2ccc(Cl)cc2)c1C(=O)O	none
COCCN1CCNc2nc(CNc3ccon3)n(Cc3ccccc3)c2C1=O	Pf Dd2 growth 11µM
c1cncc(CN2CCC(C3CCN(Cc4ccc[nH]4)C3)CC2)c1 (stereo not given)	none
O=C(Cc1ccc(N2CCNC2=O)cc1)N1CCC2(CC1)[C@H](O)C[C@@H]2O	none
COc1ccc(-c2cn3c(n2)CO[C@@H](CNC(=O)C2CCCC2)C3)cc1	none
O=C(c1cnc(Nc2ccccc2)nc1)N1CC[C@H](CO)[C@@H](O)C1	none
COc1ccccc1NC(=O)c1cc2c(C)nn(-c3ccccc3)c2s1	none
COCCN1C(=O)CS(=O)C12CCN(S(=O)(=O)c1ccccc1)CC2 (stereo not given)	none
CCC(Nc1ccc(-c2nc(-c3ccccn3)no2)cc1[N+](=O)[O-])c1ccccc1 (stereo not given)	Pf Dd2 growth 3.5µM
c1cncc(CN2CC[C@H](c3nnc(Cc4c[nH]c5ccccc45)o3)C2)c1	Pf Dd2 growth 11.2µM
O=C1CCCN1CCCN1C(=O)[C@H]2CN(Cc3cccc(F)c3F)C[C@H]2C1=O	none
Cc1ccc(S(=O)(=O)c2nnn3c2nc(NCc2ccccc2)c2sccc23)cc1	none
CC1(c2noc(C3(C)CCOCC3)n2)CCNCC1	none
CCOC(=O)c1cccc(Nc2nc(C(=O)OCC)nc3ccccc23)c1	Pf Dd2 growth 7.9µM
COCC1CN(C2CCC2)CC12CCN(C(=O)c1cccs1)CC2 (stereo not given)	none
CC1CCC(NC(=O)c2cc3c(Cl)nc4ccccc4c3s2)CC1 (stereo not given)	none
Cc1nc(C2CCCN(C(=O)CCCN)C2)cc(N2CCOCC2)n1 (stereo not given)	none
CC(C)C[C@@H]1N[C@H](C(=O)NC2CC2)Cc2cn(Cc3nccn3C)c3cccc1c23	Pf Dd2 growth 11µM
COc1ccc(-c2nc3ccccc3n2Cc2ccc(Cl)cc2)cc1	none
COc1ccc(NC(=O)Cn2nc3c(cc2=O)CN(C(C)=O)CC3)cc1Cl	none
CCCCOc1ccc(CNC(=O)c2ccc(-c3nc(CN4CCc5ccccc54)c(C)o3)cc2)cc1	none
CC(=O)N[C@H]1C[C@@H](Cc2cc(CN3CCCCC3)on2)C1(C)C	Pf Dd2 growth 22µM
Cc1ccc(C(=O)N(CC(C)C)CC2CN(C(=O)Nc3cccc(Cl)c3)CCO2)cc1 (stereo not given)	none
COc1ccc(C(=O)NCCn2cc(SCc3cc(C)ccc3C)c3ccccc32)cc1	none
C=CCOC(=O)C1=C(C)N=C2SC=C(CC(=O)NCC3CC3)N2C1c1ccc(OC)c(OC)c1 (stereo not given)	none
COc1cccc(-c2cc3c(=O)n(CCNC(=O)c4ccc(C(C)(C)C)cc4)ccn3n2)c1	Pf Dd2 growth 1.1µM
O=C(c1ccncc1)N1CCC(Oc2ccc(-c3noc(-c4ccccc4)n3)cc2)C1 (stereo not given)	none
O=C(CSc1nc2c(oc3ccccc32)c(=O)n1Cc1ccco1)Nc1ccccc1	none
